Compounds with a hit are over-represented: about 4.1% of the library has one in this group of screens.
hgDAF-12 ag: hgDAF-12 agonism, primary luciferase screen. activation, % at 6.8 µM. HEK293 GAL4-hgDAF12 UAS-luciferase reporter, agonist luminescence; normalized to butyrate control. AID 687014. hit rate 1.8% among 370,000;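 active means activation above a cutoff set at the mean of all screened compounds plus 3 SD, cut at about 10% in these data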;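 further: 0% = DMSO wells and 100% = sodium butyrate wells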
ssDAF12 agonist: activators of S. stercoralis DAF-12 nuclear receptor; hit rate 1% among 370,000; AID 652126; HEK293 ssDAF-12/GRIP1 lit1-tk-luc reporter, luminescence; % of 3 µM dafachronic acid response; activation, % at 6.8 µM;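 active means activation above the mean over all tested compounds plus 3 SD, cut at about 0.9% in these data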;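 further: 0% = DMSO-only wells and 100% = 3 µM delta7-dafachronic acid wells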
hcDAF-12 act: activates DAF-12 receptor from parasite H. contortus; HEK293 hcDAF-12 lit1-tk-luc reporter, luminescence; 0% DMSO, 100% Δ7-dafachronic acid; activation, % at 6.8 µM; hit rate 1.4% among 370,000; AID 652067;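 active means activation above the mean of all tested compounds plus 3 SD, cut at about 5.5% in these data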;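 further: 100% = response to 3 µM Δ7-dafachronic acid high control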
DAX1 inh-1: NR0B1 (DAX1) inhibition | HEK293 Gal4-DAX1 luciferase reporter, luminescence | hit rate 0.99% among 340,000 | inhibition, % at 6.75 µM | P51843;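 active means inhibition above the mean over all tested compounds plus 3 SD, cut at about 4.2% in these data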;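 further: 0% = DAX1-transfected cells with DMSO and 100% = empty-vector control cells with DMSO; inhibition shows as a rise in luminescence from relieved DAX1 repression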
Target sequence (P51843 207-470 limits assumed): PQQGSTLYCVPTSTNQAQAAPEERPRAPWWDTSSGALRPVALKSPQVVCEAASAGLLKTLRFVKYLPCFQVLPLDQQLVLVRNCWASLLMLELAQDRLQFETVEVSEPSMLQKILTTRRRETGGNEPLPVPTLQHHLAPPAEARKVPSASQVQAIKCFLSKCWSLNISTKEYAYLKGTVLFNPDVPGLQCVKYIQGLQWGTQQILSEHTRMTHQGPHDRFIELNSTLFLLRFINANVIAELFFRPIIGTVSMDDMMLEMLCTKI
DAX1 inh-2: inhibitors of DAX1 repression of SF-1 activated StAR promoter | HEK293T StAR-luciferase reporter, SF-1/DAX-1 repression relief | inhibition, % at 6.8 µM | hit rate 1.1% among 370,000;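 active means inhibition above the mean over all tested compounds plus 3 SD, cut at about 3.6% in these data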;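 further: 0% = DAX-1 cells with DMSO and 100% = cells lacking DAX-1 with DMSO; higher inhibition means more luminescence from relief of DAX-1 repression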
* marks the source's active call; other numbers are inactive results; x = not tested or not shown.

SMILES	hgDAF-12 ag	ssDAF12 agonist	hcDAF-12 act	DAX1 inh-1	DAX1 inh-2
COc1ccc2c(ccc[n+]2CC(=O)c2ccccc2)c1	0.7	-1.8	-0.7	-0.4	-0.6
COc1ccc(NC(=O)OC(C)C)cc1	11.1*	-0.4	4.0	1.4	1.8
CCOC(=O)C1CCCN(S(=O)(=O)CCNC(=O)c2ccc(F)cc2)C1 (centres undefined)	0.6	-0.9	-0.1	0.8	0.7
C/C(=C\c1ccc(Cl)cc1)C(=O)c1c(C)cc(C)[nH]c1=O	3.8	-1.1	-0.8	4.5*	-0.2
COC(=O)c1cc2c(c3c4ccccc4n(S(=O)(=O)c4ccccc4)c13)C(=O)N(C)C2	-1.3	-0.2	3.1	x	-0.6
O=C(Nc1nc2ccccc2s1)c1ccccc1[N+](=O)[O-]	7.2	1.2*	2.3	0.4	1.4
Cc1ccc(Oc2cccc3c2S(=O)(=O)N([C@H](C)c2ccccc2)C[C@@H](COCc2ccccc2)O3)cc1	-0.7	-1.4	-1.9	x	-0.6
O=[N+]([O-])c1ccccc1NCc1c(O)ccc2ccccc12	-0.8	1.6*	6.3*	2.7	-0.2
CC(C)N(C)c1ncnc2c1ncn2[C@H]1CN(Cc2cccnc2)C[C@@H](CO)O1	-0.9	8.1*	-1.1	x	-0.5
Cc1ccc(-n2nnc(-c3cccnc3)n2)cc1	8.9	-0.2	1.9	0.7	2.2
COC(=O)[C@]12C[C@H](CC(=O)NCC34CC5CC(CC(C5)C3)C4)C(=O)N(CCC3=CCCCC3)C1=C[C@H](COCc1ccccc1)O[C@@H]2C	2.5	-1.2	-0.7	x	1.6
N#Cc1ccccc1OCC(=O)Nc1ccc2c(c1)OCCO2	11.7*	-0.5	6.5*	0.9	4.1*
COc1cc(NC(=O)NC2CCCCN(Cc3ccc(Cl)cc3)C2=O)cc(OC)c1 (centres undefined)	-2.9	-1.0	-3.5	x	-1.4
Cn1c(-c2ccc(F)cc2)cc2onc(-c3c(F)cccc3Cl)c2c1=O	11.1*	0.7	2.4	1.2	2.6
COc1ccc(N=C2SCC(=O)N2c2ccc(OC)cc2)cc1	0.2	-1.1	-1.4	-0.4	-0.5
O=C(Nc1c[nH]c(=O)[nH]c1=O)c1ccccc1Br	-0.7	-0.5	0.4	6.4*	0.0
COc1cccc(NC(=O)Nc2ccc(C)c(Cl)c2)c1	13.1*	-0.4	0.5	1.4	1.2
COc1cc(NC(=O)C2CCCN(S(=O)(=O)c3ccc(Cl)s3)C2)cc(OC)c1 (centres undefined)	-4.1	-1.7	-3.7	x	-1.4
CCCCNC(=O)C[C@H]1C[C@@]2(C(=O)OC)C(=C[C@H](C(C)(C)C)O[C@@H]2C)N(Cc2ccco2)C1=O	-0.7	-1.9	-1.0	x	-0.4
CC(=O)N1CCN2C(=O)C1CCCC(=O)c1cc(C(C)C)ccc12 (centres undefined)	-2.5	-1.5	-1.3	1.4	0.6
CC(=O)CC[C@H]1CC[C@]2(CCCN(C(=O)C(C)(C)C)C2)O1	-0.9	2.2*	0.3	x	0.2
Brc1ccc(/C=N/Nc2nc3ccccc3o2)cc1	11.5*	1.9*	5.9*	3.7	1.0
Cc1ccc2nc(C3CCCCC3)[nH]c2c1	11.6*	0.0	2.3	4.7*	2.4
COC(=O)[C@]12C[C@H](CC(=O)NCc3ccc(C)o3)C(=O)N(Cc3ccccc3)C1=C[C@H](C1CCCC1)O[C@@H]2C	-2.6	-0.7	-1.6	x	-0.1
CCOc1cc(OCC)cc(C(=O)N2CCC[C@H]2C(=O)N2CCC[C@H]2C(=O)NCc2ccc(F)cc2F)c1	0.0	-0.8	-1.4	x	0.8
SMILES	hgDAF-12 ag	ssDAF12 agonist	hcDAF-12 act	DAX1 inh-1	DAX1 inh-2
CC(=O)Oc1ccc(/C=C2/Oc3ccccc3C2=O)cc1	0.6	-0.5	0.9	5.3*	-0.1
O=C(CSc1nc2nc(-c3cccs3)cc(C(F)(F)F)c2c(=O)[nH]1)C(F)(F)F	13.0*	-1.7	1.2	1.9	1.0
COC(=O)CSc1nc2ccccn2c(=O)c1C=O	4.7	1.5*	6.3*	3.5	2.2
COc1cc2c(c(OC)c1OC)-c1ccc(N(C)CC(OC)OC)c(=O)cc1[C@@H](NC(C)=O)CC2	-3.3	-0.2	1.1	-1.1	0.4
Nc1nc2ncc(CNc3ccc(C(=O)N[C@@H](CCC(=O)O)C(=O)O)cc3)nc2c(=O)[nH]1	2.5	-1.7	0.8	5.2*	0.9
Cn1c(N2CCOCC2)c(/C=N/O)c2ccccc21	0.8	-0.5	4.8	7.5*	0.5
C[C@H](c1ccccc1)N1C[C@@H](COCc2ccccc2)Oc2cccc(Oc3ccccc3)c2S1(=O)=O	1.0	-0.9	-2.2	x	-0.4
O=C(CN1CCCC1)Nc1ccc(-c2nc3cc(NC(=O)CN4CCCC4)ccc3o2)cc1	5.6	-1.6	2.2	5.8*	-0.2
Cc1c(C(=O)NC2CCCc3ccccc32)oc2ccc(S(=O)(=O)N3CCOCC3)cc12 (centres undefined)	-1.4	-1.5	-1.0	5.8*	-0.5
CN(C)C/C=C(/c1ccc(Br)cc1)c1cccnc1	0.5	-1.7	-0.8	-0.5	0.0
COc1ccc2nc(NC(=O)CSc3nc4ccccc4o3)sc2c1	-0.6	-1.5	-1.2	4.7*	-1.1
CCN(CC)CCNC(=O)c1cc2c(-c3ccc(Cl)cc3)nn(C)c2s1	2.8	0.2	9.7*	2.3	2.3
C=CCNC(=O)c1c(Cl)cnn1-c1ccc(C)cc1	11.9*	-0.2	4.2	x	1.2
COc1cc(/C=C2/C(=O)N(C)C(=S)N2C)ccc1OCc1cccc(F)c1	-2.3	-1.9	-0.3	-0.6	0.4
O=c1[nH]c(-c2ccco2)nc2sc3c(c12)CCCC3	12.6*	0.8	2.3	2.5	3.1
COc1ccccc1NC(=O)C/C(C)=N/NC(=O)c1ccccn1	12.7*	0.4	3.9	3.3	2.1
Cc1cc(C(=O)CSc2nnc(-c3ccccc3)n2C)c(C)n1C	-1.0	-1.1	1.0	-0.5	-0.1
CCCCN(C(=O)CNC(=O)c1ccco1)C(C(=O)NC1CCCC1)c1ccc(OC)cc1 (centres undefined)	-3.6	-1.4	-1.2	-1.3	0.0
CCOC(=O)CN1C(=O)S/C(=C/c2ccc(C)o2)C1=O	3.7	-1.3	-1.9	0.5	0.8
Cc1cc(C(=O)Nc2ccc3[nH]ccc3c2)no1	11.0*	-0.4	3.3	2.1	1.5
Cc1ccc(NC(=O)c2ccccc2Cl)c(Cl)c1	10.7*	-0.4	0.6	0.9	0.9
Cc1ccc(-c2noc(-c3ccccc3C(=O)N3CCN(C)CC3)n2)cc1	4.4	-0.2	6.6*	0.2	1.0
Cc1ccc2nc(-c3ccc(Cl)cc3)c(Cc3cccc(F)c3)n2c1	8.3	0.2	-0.1	x	3.0
CCCCC(=O)N[C@H]1CC[C@@]23CCCN2C(=O)CCC[C@H]3[C@H]1CCC	0.4	-1.4	-0.5	x	x
O=C(Nn1cnc2ccccc2c1=O)c1c(F)cccc1F	-0.4	-1.7	-0.1	0.7	-0.3
COC(=O)c1cccc(Cn2ccc3ccc(-c4ccc5ccn(C(=O)c6ccccc6)c5c4)cc32)c1	-2.6	-0.9	-1.8	x	-0.6
O=C1COc2ccccc2C(c2nc3ccccc3[nH]2)N1Cc1ccccc1 (centres undefined)	1.0	-0.4	1.0	x	-1.5
